Reference: PubChem BioAssay (NCI)
Compounds without any hit were thinned out: in the full panel of roughly 83,000, 20% have a hit.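 48-hour exposure, single concentration, 96-well plates; percent growth endpoint where 0 means no net growth. Active: below 10.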 Unmarked numbers belong to inactive results. Active and inactive are the calls of the source.

The compounds below were run on BT-549 breast (assay: NCI-60 one-dose screen, 48 h (100 = growth as untreated, 0 = no growth, -100 = all killed)). Conditions: 10 µM.

Q: `COc1ccc(-c2nc(-c3nc4cc(Cl)c(Cl)cc4[nH]3)c3ccccn23)cc1` was tested. Which growth did it give?
A: 71.9%

Q: How did the growth turn out when `Cc1ccc(CC#N)cc1C` was run?
A: 124%

Q: `O=C1/C(=C\c2ccc(Cl)cc2)CN(C(=S)Nc2ccccc2)C/C1=C\c1ccc(Cl)cc1` was tested. Which growth did it give?
A: -66.6% (active)

Q: For `C#Cc1ccc(-n2c(/C=C/c3ccc4ccccc4n3)nc3ncccc3c2=O)cc1`, which growth is on record?
A: 5.21% (active)

Q: `N#CCCN1C/C(=C/c2ccccc2)C(=O)/C(=C/c2ccccc2)C1` was tested. Which growth did it give?
A: 44.3%

Q: Which growth does the source give for `CCC(=O)N1C/C(=C/c2ccc(OC)cc2)C(=O)/C(=C/c2ccc(OC)cc2)C1` here?
A: 13.2%

Q: For `Cc1ccc(C)c(C(O)(c2cc(C)ccc2C)C2(O)CCCCC2)c1`, which growth is on record?
A: 100%

Q: How did the growth turn out when `O=C1/C(=C\c2ccc(F)cc2)CN(C(=O)c2ccc([N+](=O)[O-])cc2)C/C1=C\c1ccc(F)cc1` was run?
A: 5.36% (active)

Q: With `CC(=O)OCc1cc(-c2nc3ccccc3[nH]c2=O)nn1-c1ccc(Cl)cc1` as the compound, how does the growth read?
A: 102%

Q: For `O=C1/C(=C\c2ccc(Cl)cc2)CN(C(=O)c2ccccc2)C/C1=C\c1ccc(Cl)cc1`, which growth is on record?
A: 19.8%

Q: `CC(C)(C)c1cc(Br)cc(C(C)(C)C)c1O` was tested. Which growth did it give?
A: 111%

Q: `C#Cc1ccc(-n2c(/C=C/c3ccc(C(F)(F)F)cc3)nc3ncccc3c2=O)cc1` was tested. Which growth did it give?
A: 24.8%

Q: For `CC/C(=C(/c1ccc(OCCN(C)C)cc1)c1ccc(OC(=O)CCCCC(=O)c2c(C)[nH]c(/C=C3\N=C(c4ccc[nH]4)C=C3OC)c2C)cc1)c1ccccc1`, which growth is on record?
A: 60.8%

Q: Which growth does the source give for `CSc1nn(-c2ccccc2)c2ncnc(Oc3ccccc3)c12` here?
A: 94.5%
